Results filed as inconclusive are left out. Where a call stands in place of a potency, no number is given. Calls of active or inactive are those of the source. The call rests on the fitted dose curve; in most records, active means well fitted curve in the direction sought with a large enough effect; inconclusive means small, poorly fitted or top-dose-only effect, or another doubt; inactive means no such curve, though single readings can be large; an effect the other way counts as inactive or inconclusive.
Experiments:
[1] = qHTS assay for measurement of the activity of small molecule inhibitors on Zika virus induced Caspase-3 activity in human iPSC derived neural progenitor cells (hNPCs) (AID 1224857); further: nearly all actives have a fitted effect of over 65% in size
Method in brief: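 In medium with heparin 2 ug/ml and cyclopamine 2 uM, hNPCs (350 cells/well) received compound for one hour and then Zika virus at 2 FFU/cell; caspase activity was measured by Caspase-Glo 3/7 luminescence 6 h post-infection.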

[2] = qHTS assay for measurement of the activity of small molecule inhibitors on Zika virus induced Caspase-3 activity in human astrocytoma cells (AID 1224859)
Method in brief: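 A cell-based luminescent caspase-3/7 assay used SNB-19 cells infected with ZIKV (2 FFU/cell) for 6 h following 1 h compound pretreatment.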

[3] = P-glycoprotein substrates identified in KB-8-5-11 adenocarcinoma cell line, qHTS therapeutic library screen (AID 1346987); further: nearly all actives have a fitted effect of over 65% in size; further: potency means the concentration at half of the fitted maximal effect
Method in brief: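 P-gp-mediated resistance screen: KB-8-5-11 cells treated 72 h with compounds in dose-response. CellTiter-Glo viability.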

[4] = NS1 protein of Zika virus - qHTS assay to identify small molecule inhibitors in human HEK 293 cells (AID 1347053); further: series mostly up to about 46 µM; nearly all actives have a fitted effect of over 55% in size
Method in brief: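 HEK 293; 20 h pre-culture, 37 C/5% CO2; cpd 1 h pre-infection; ZIKV MR766, MOI = 0.5, 24 h, 37 C; TR-FRET NS1 readout (two anti-NS1 Abs); norm. to no-virus vs infected.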

[5] = qHTS of pediatric cancer cell lines to identify multiple opportunities for drug repurposing: Primary screen for TC32 cells (AID 1347089); further: nearly all actives have a fitted effect of over 60% in size; further: potency means the concentration at half of the fitted maximal effect
Method in brief: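 In the primary qHTS, MIPE compounds were tested at 11 concentrations (0.78 nM to 46 µM) and NPC compounds at 8 (0.59 nM to 46 µM) on TC32 cells for 48 h. CellTiter-Glo luminescence gave viability.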

[6] = qHTS of pediatric cancer cell lines to identify multiple opportunities for drug repurposing: Primary screen for DAOY cells (AID 1347090); further: nearly all actives have a fitted effect of over 55% in size; further: potency means the concentration at half of the fitted maximal effect
Method in brief: (§1)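 Cell viability, CellTiter-Glo luminescence; 500-1,000 cells/well, 8- or 11-point titration, 48 h compound exposure at 37 degrees C, 5% CO2. Controls: DMSO neutral, bortezomib 2.3 µM final as positive.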

[7] = qHTS of pediatric cancer cell lines to identify multiple opportunities for drug repurposing: Primary screen for SJ-GBM2 cells (AID 1347091); further: potency means the concentration at half of the fitted maximal effect
Method in brief: as §1

[8] = qHTS of pediatric cancer cell lines to identify multiple opportunities for drug repurposing: Primary screen for A673 cells (AID 1347092); further: nearly all actives have a fitted effect of over 45% in size; further: potency means the concentration at half of the fitted maximal effect
Method in brief: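 48 h compound exposure, A673, 500-1,000 cells/well, 37 degrees C/5% CO2. MIPE: 11-point, 0.78 nM-46 µM; NPC: 8-point, 0.59 nM-46 µM (final). Readout CellTiter-Glo luminescence after 15 min RT.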

Row | Structure (SMILES) | Potency [1] | outcome [2] | Potency [3] | Potency [4] | Potency [5] | Potency [6] | Potency [7] | Potency [8]
1 | CCNC(=O)NCCCOc1cccc(CN2CCCCC2)c1 | inactive | inactive | inactive | inactive | inactive | inactive | inactive | inactive
2 | COc1cc(C=O)ccc1O | inactive | inactive | inactive | inactive | inactive | inactive | inactive | inactive
3 | CN1CCC(=C2c3ccccc3CCc3cccnc32)CC1 | inactive | inactive | inactive | inactive | inactive | inactive | inactive | inactive
4 | CC1CC(=O)NN=C1c1ccc(NCC(C)(C)NCC(O)COc2cc(Cl)ccc2C#N)cc1 (stereo not drawn) | inactive | inactive | inactive | inactive | inactive | inactive | inactive | 
5 | O=C(CO)[C@@H](O)[C@H](O)[C@@H](O)CO | inactive | inactive | inactive | inactive | inactive | inactive | inactive | inactive
6 | CC(=O)Nc1ccc(S(=O)(=O)Nc2cc(C)on2)cc1 | inactive | inactive | inactive | inactive | inactive | inactive | inactive | inactive
7 | Oc1ccccc1 | inactive | inactive | inactive | inactive | inactive | inactive | inactive | inactive
8 | Cc1cc(C(C)(C)C)c(O)c(C(C)(C)C)c1 | inactive | inactive | inactive | inactive | inactive | inactive | inactive | inactive
9 | CCC(C(=O)NC(=O)NC(C)=O)c1ccccc1 (stereo not drawn) | inactive | inactive | inactive | inactive | inactive | inactive | inactive | inactive
10 | Cc1cccc(C)c1NC(=O)c1cc(S(N)(=O)=O)c(Cl)cc1O | inactive | inactive | inactive | inactive | inactive | inactive | inactive | inactive
11 | CO[C@@H]1[C@@H](O[C@@H]2O[C@H](C)[C@@H](O[C@H]3C[C@@](C)(O)[C@@H](O)[C@H](C)O3)[C@H](N(C)C)[C@H]2O)[C@@H](CC=O)C[C@@H](C)[C@@H](O[C@@H]2CC[C@H](N(C)C)[C@@H](C)O2)/C=C/C=C/C[C@@H](C)OC(=O)C[C@H]1OC(C)=O | inactive | inactive | inactive | inactive | inactive | inactive | inactive | 
12 | CC(=O)CC/C=C(\C)CC/C=C(\C)CC/C=C(\C)CCC=C(C)C | inactive | inactive | inactive | inactive | inactive | inactive | inactive | inactive
13 | CN1C(CSCC(F)(F)F)Nc2cc(Cl)c(S(N)(=O)=O)cc2S1(=O)=O (stereo not drawn) | inactive | inactive | inactive | inactive | inactive | inactive | inactive | inactive
14 | CC(C)C[C@H](NC(=O)CNC(=O)[C@H](Cc1ccc(O)cc1)NC(=O)[C@H](CO)NC(=O)[C@H](Cc1c[nH]c2ccccc12)NC(=O)[C@H](Cc1cnc[nH]1)NC(=O)[C@@H]1CCC(=O)N1)C(=O)N[C@@H](CCCN=C(N)N)C(=O)N1CCC[C@H]1C(=O)NCC(N)=O (stereo in doubt) | inactive | inactive | inactive | inactive | inactive | inactive | inactive | inactive
15 | CC(CCc1ccc2c(c1)OCO2)NN (stereo not drawn) | inactive | inactive | inactive | inactive | inactive | inactive | inactive | inactive
16 | O=C(O)[C@H](O)[C@@H](O)[C@H](O[C@@H]1O[C@H](CO)[C@H](O)[C@H](O)[C@H]1O)[C@H](O)CO | inactive | inactive | inactive | inactive | inactive | inactive | inactive | inactive
17 | Nc1c[n+](N2CCOCC2)no1 | inactive | inactive | inactive | inactive | inactive | inactive | inactive | inactive
18 | OCCCc1ccccc1 | inactive | inactive | inactive | inactive | inactive | inactive | inactive | inactive
19 | Cc1cc2nc3ccc(=[N+](C)C)cc-3sc2cc1N | inactive | inactive | 6.51 µM (active) | inactive | 2.97 µM (active) | 13.3 µM (active) | 21.1 µM (active) | 10.6 µM (active)
20 | N[C@@H](Cc1cc(I)c(O)c(I)c1)C(=O)O | inactive | inactive | inactive | inactive | inactive | inactive | inactive | inactive
21 | CN1C(=O)c2ccccc2C1=O | inactive | inactive | inactive | inactive | inactive | inactive | inactive | inactive
22 | O=C(O)CCCC[C@@H]1SC[C@@H]2NC(=O)N[C@@H]21 | inactive | inactive | inactive | inactive | inactive | inactive | inactive | inactive
23 | O=C(O)CCC(=O)OC[C@@H](NC(=O)C(Cl)Cl)[C@H](O)c1ccc([N+](=O)[O-])cc1 | inactive | inactive | inactive | inactive |  | inactive | inactive | 
24 | CC(=O)OC/C=C(C)/C=C/C=C(C)/C=C/C1=C(C)CCCC1(C)C | inactive | inactive | inactive | inactive | inactive |  | inactive | 
25 | CCOC(=O)NNc1ccc(N(CC)CC(C)O)nn1 (stereo not drawn) | inactive | inactive | inactive | inactive |  | inactive | inactive | inactive

Reference: PubChem BioAssay (NCATS)
